For 24 molecules, Potency and outcome results are on record in PubChem BioAssay (Tox21).

Test [1] can be described thus: qHTS assay to identify small molecule antagonists of the thyroid receptor (TR) signaling pathway - cell viability counter screen (AID 743064). Note: nearly all actives have a fitted effect of over 50% in size. Note: potency is the fitted concentration of half-maximal effect. The method in brief: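 Viability of T3-stimulated (1 nM final) GH3.TRE-Luc cells is measured by CellTiter-Fluor fluorescence after 23.5 h compound exposure at 37 °C plus 30 min reagent incubation.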
(In general: qHTS replaces the single test concentration by a dilution series.)

The nature of test [2]: qHTS assay to identify small molecule antagonists of the thyroid receptor (TR) signaling pathway (AID 743065). Note: nearly all actives have a fitted effect of over 55% in size. Note: potency is the fitted concentration of half-maximal effect. The procedure, abridged: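 GH3.TRE-Luc rat pituitary cells (two TREs driving luciferase) were dosed with compound, then stimulated with 1 nM T3 (final) for 23.5 h at 37 C. ONE-Glo luminescence was the read-out, with CellTiter-Fluor fluorescence as the cytotoxicity counter-screen.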

The test system of test [3] is thyroid hormone receptor (rat, GH3 cells). The experiment in a line: qHTS assay to identify small molecule agonists of the thyroid receptor (TR) signaling pathway (AID 743066; calls by dose curve).
The target in test [4] is Estrogen receptor (Homo sapiens) (UniProt P03372). The experiment in a line: qHTS assay to identify small molecule antagonists of the estrogen receptor alpha (ER-alpha) signaling pathway (AID 743069; active = well fitted curve in the direction sought with a large enough effect in the signal ratio in the repeat runs, not every such curve was filed as active; the % refers to the signal ratio). The method in brief: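 HEK293 ER-alpha-UAS-bla GripTite cells, held overnight in 2% charcoal-stripped FBS, 5,000 cells/well, preincubated 4 h, then compound plus 17beta-estradiol for 18 h at 37C. Beta-lactamase read by LiveBLAzer B/G FRET substrate, 2 h at room temperature.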
Sequence of Estrogen receptor (Homo sapiens) (P03372 whole entry, looked up): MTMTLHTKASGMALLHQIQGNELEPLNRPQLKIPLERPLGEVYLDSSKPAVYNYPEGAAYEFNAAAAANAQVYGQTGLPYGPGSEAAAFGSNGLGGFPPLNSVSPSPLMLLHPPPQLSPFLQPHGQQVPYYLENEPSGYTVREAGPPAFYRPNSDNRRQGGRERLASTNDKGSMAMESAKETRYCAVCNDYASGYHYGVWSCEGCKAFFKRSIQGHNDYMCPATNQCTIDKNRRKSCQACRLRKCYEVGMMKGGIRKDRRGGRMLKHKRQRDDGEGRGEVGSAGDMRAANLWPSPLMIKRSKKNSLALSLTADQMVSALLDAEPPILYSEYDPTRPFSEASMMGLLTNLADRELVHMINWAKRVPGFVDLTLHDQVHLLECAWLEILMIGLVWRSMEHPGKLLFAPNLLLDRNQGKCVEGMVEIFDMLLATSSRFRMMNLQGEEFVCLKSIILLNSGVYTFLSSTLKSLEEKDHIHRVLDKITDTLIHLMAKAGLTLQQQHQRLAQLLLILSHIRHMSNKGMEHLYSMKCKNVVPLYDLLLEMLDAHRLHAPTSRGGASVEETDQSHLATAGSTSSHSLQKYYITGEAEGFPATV

Test [5] can be described thus: qHTS assay to identify small molecule antagonists of the estrogen receptor alpha (ER-alpha) signaling pathway - cell viability counter screen (AID 743074; calls by dose curve;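 note: HEK293 cells carrying ER-alpha-UAS-bla reporter stimulated with 17beta-estradiol; nearly all actives have a fitted effect of over 45% in size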).
The target of test [6] is Estrogen receptor (Homo sapiens) (UniProt P03372). The experiment in a line: qHTS assay to identify small molecule agonists of the estrogen receptor alpha (ER-alpha) signaling pathway (AID 743075; calls by dose curve).
Test [7] has the same target. The experiment in a line: qHTS assay to identify small molecule agonists of the estrogen receptor alpha (ER-alpha) signaling pathway using the BG1 cell line (AID 743079). Note: nearly all actives have a fitted effect of over 20% in size. Note: potency is the fitted concentration of half-maximal effect. The following applies: BG1Luc4E2 cells, ERE-luciferase agonist, 22 h; activation: at 70.3 µM (top of the series).
Test [8] is described as follows: qHTS assay to identify small molecule antagonists of the estrogen receptor alpha (ER-alpha) signaling pathway using the BG1 cell line (AID 743080; calls by dose curve;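 note: BG1 cells stimulated with 17beta-estradiol alongside compound; nearly all actives have a fitted effect of over 25% in size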). The method in brief:
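After 5 days in phenol-red-free 10% charcoal-stripped FBS medium, BG1-Luc-4E2 cells were seeded, left 24 h at 37 C, co-treated with compounds and 17beta-estradiol for 21.5 h, then assayed for viability and luciferase.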

Test [9] is described as follows: qHTS assay to identify small molecule antagonists of the estrogen receptor alpha (ER-alpha) signaling pathway using the BG1 cell line - cell viability counter screen (AID 743081).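 Note: compound given together with 17beta-estradiol as the ER stimulus; nearly all actives have a fitted effect of over 45% in size.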 Note: potency is the fitted concentration of half-maximal effect.
For a further test, the target named is Aromatase (Homo sapiens) (UniProt P11511). The experiment in a line: qHTS assay to identify aromatase inhibitors (AID 743083). Note: nearly all actives have a fitted effect of over 55% in size. Note: potency is the fitted concentration of half-maximal effect.
Sequence of Aromatase (Homo sapiens) (P11511 whole entry, looked up): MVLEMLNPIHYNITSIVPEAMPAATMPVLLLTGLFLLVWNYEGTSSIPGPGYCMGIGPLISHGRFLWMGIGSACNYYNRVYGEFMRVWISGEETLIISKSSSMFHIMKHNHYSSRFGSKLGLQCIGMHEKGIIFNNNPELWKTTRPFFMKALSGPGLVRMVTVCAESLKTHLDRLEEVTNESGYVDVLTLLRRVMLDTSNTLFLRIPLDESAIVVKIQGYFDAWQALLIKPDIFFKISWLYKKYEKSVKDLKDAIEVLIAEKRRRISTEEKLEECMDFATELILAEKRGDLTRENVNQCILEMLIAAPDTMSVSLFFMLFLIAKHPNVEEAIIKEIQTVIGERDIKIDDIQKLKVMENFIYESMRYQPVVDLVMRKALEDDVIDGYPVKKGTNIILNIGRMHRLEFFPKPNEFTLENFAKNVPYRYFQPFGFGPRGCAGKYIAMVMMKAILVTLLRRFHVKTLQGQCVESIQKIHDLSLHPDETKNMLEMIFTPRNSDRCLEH

Records with an inconclusive call do not appear. Calls of active or inactive are those of the source. Unless noted, calls come from the whole dose curve; as a rule, active = well fitted curve in the direction sought with a large enough effect in the repeat runs; inconclusive = weak or mixed curves; inactive = no such curve, though single readings can be large; an effect the other way counts as inactive or inconclusive.

For the molecule `Brc1cc(Br)c(Oc2cc(Br)c(Br)cc2Br)cc1Br`, the Potency result in test [1], in test [2], in test [4], in [5], in test [6] and in test [7] was “inactive” in each case. Moreover, the Potency entry in test [8] and in test [9] was “inactive” throughout. Besides, the outcome in test [3] was inactive.

As for `CN1C(C(=O)Nc2ccccn2)=C(O)c2sccc2S1(=O)=O`, the Potency entry in [1], in test [2], in [4], in [5], in test [6] and in test [7] was “inactive” each time. For the same molecule, the Potency result (in test [8]; with Aromatase (Homo sapiens)) was “inactive” in each case. Further, the result in [3] was inactive.

As for `COc1ncnc(NS(=O)(=O)c2ccc(N)cc2)c1OC`, the Potency result in [1], in test [2], in [4], in test [5], in test [6] and in test [7] was “inactive” each time. For the same molecule, the Potency result (in test [8]; in test [9]; with Aromatase (Homo sapiens)) was “inactive” throughout. For the same molecule, the call in test [3] was inactive.

`Cc1cc(=O)c2c(O)c3c(O)cc(=O)c4c3c3c(cc(O)c1c23)C(C)(C)C=4O`: the Potency was 0.841 µM (active) in [1] and 0.596 µM (active) in test [2].

Regarding `Cc1ccc(CO)cc1`, the Potency result in [1], in test [2], in test [4], in test [5], in test [6] and in test [7] was “inactive” in each case. Further, the Potency result (in test [8]; in test [9]; in the test with Aromatase (Homo sapiens)) was “inactive” in each case. In test [3], the molecule was called inactive.

For the molecule `Cc1cc(C)c(N)cc1C`, the Potency result in test [1], in test [2], in test [4], in [5], in test [6] and in test [7] was “inactive” throughout. For the same molecule, the Potency result in test [8] and in [9] was “inactive” throughout. Moreover, the molecule was classed as inactive in test [3].

For `CCC(=O)C1CC(C(C)C)CC=C1C` (stereo not given), the Potency entry in test [1], in [2], in test [4], in test [5], in test [6] and in test [7] was “inactive” each time. For the same molecule, the Potency entry (in [8]; in [9]; with Aromatase (Homo sapiens)) was “inactive” in each case. Also, in [3], the outcome was inactive.

Consider `N#CCc1ccc(Cl)cc1Cl`, for which the Potency result in [1], in test [2], in test [4], in test [5], in test [6] and in test [7] was “inactive” each time. The Potency result (in test [8]; in [9]; in the test with Aromatase (Homo sapiens)) was “inactive” throughout. Further, the outcome in test [3] was inactive.

For `O=C(O)CCC(=O)C(=O)O`, the Potency result in test [1], in test [2], in test [4], in [5], in [6] and in [7] was “inactive” in each case. The Potency entry (in [8]; in test [9]; in the test with Aromatase (Homo sapiens)) was “inactive” each time. Also, in test [3], the molecule was called inactive.

On to `CC(CO)CO`, for which the Potency entry in [1], in test [2], in [4], in [5], in test [6] and in test [7] was “inactive” each time. Also, the Potency entry (in [8]; in [9]; with Aromatase (Homo sapiens)) was “inactive” throughout. The molecule was classed as inactive in test [3].

Turning to `O=C1NC(=O)c2cc([N+](=O)[O-])ccc21`, the Potency result in test [1], in [2], in test [4], in [5], in test [6] and in test [7] was “inactive” in each case. Also, the Potency entry (in test [8]; in test [9]; with Aromatase (Homo sapiens)) was “inactive” in each case. Also, the molecule was classed as inactive in [3].

For `C=CC(C)(CCC=C(C)C)OC(=O)CC(C)C` (stereo not given), the Potency entry in [1], in test [2], in test [4], in test [5], in test [6] and in [7] was “inactive” in each case. Moreover, the Potency entry (in test [8]; in test [9]; in the test with Aromatase (Homo sapiens)) was “inactive” in each case. For the same molecule, the molecule was classed as inactive in [3].

Take `Cc1ccco1`: the Potency result in test [1], in test [2], in test [4], in [5], in [6] and in [7] was “inactive” in each case. The Potency entry (in [8]; in test [9]; in the test with Aromatase (Homo sapiens)) was “inactive” throughout. The result in test [3] was inactive.

Take `Brc1cc2ccccc2c2ccccc12`: the Potency result in test [1], in test [2], in [4], in [5], in test [6] and in [7] was “inactive” each time. Moreover, the Potency entry (in [8]; in test [9]; with Aromatase (Homo sapiens)) was “inactive” each time. Besides, the outcome in [3] was inactive.

Consider `Cc1cc2c(OCC(CNC(C)(C)C)OC(=O)c3ccccc3)cccc2[nH]1` (stereo not given), for which the Potency was 11.9 µM (active) in test [1] and 26.6 µM (active) in test [2]. Further, the molecule was classed as inactive in [3]. The Potency entry in [4], in test [5], in test [6], in test [7], in [8] and in test [9] was “inactive” in each case. Moreover, in the test with Aromatase (Homo sapiens), the Potency result was “inactive”.

Consider `CC(O)c1ccccc1` (stereo not given), for which the Potency entry in [1], in test [2], in test [4], in [5], in test [6] and in test [7] was “inactive” each time. In addition, the Potency result (in test [8]; in [9]; with Aromatase (Homo sapiens)) was “inactive” throughout. The call in [3] was inactive.

`CO[C@]1(NC(=O)CSC(F)F)C(=O)N2C(C(=O)O)=C(CSc3nnnn3CCO)CO[C@H]21`: the Potency entry in test [1], in test [2], in test [4], in test [5], in test [6] and in test [7] was “inactive” each time. Also, the Potency entry (in test [8]; in test [9]; in the test with Aromatase (Homo sapiens)) was “inactive” each time. Further, the outcome in test [3] was inactive.

Regarding `Nc1ccc(N=Nc2ccccc2)c(N)c1`, the Potency in [1] was 53.3 µM (active); in [7], 0.336 µM (active); in test [9], 26.7 µM (active). Besides, the Potency result (in [2]; in test [4]; in test [5]; in test [6]; with Aromatase (Homo sapiens)) was “inactive” throughout. The result in [3] was inactive.

With `NC(=O)c1ccncc1`, the Potency result (in test [1]; in [2]; in test [5]; in test [9]; with Aromatase (Homo sapiens)) was “inactive” throughout. Further, in [3], the outcome was inactive.

On to `CC(C)(c1ccccc1)c1ccccc1`, for which the Potency result (in test [1]; in test [2]; in [5]; in [9]; in the test with Aromatase (Homo sapiens)) was “inactive” throughout. Besides, the call in test [3] was inactive.

For the molecule `Clc1cc(Cl)nc(Cl)n1`, the Potency entry (in [1]; in [2]; in test [5]; in test [9]; in the test with Aromatase (Homo sapiens)) was “inactive” each time. In test [3], the molecule was classed as inactive.

As to `CC1CC(C)C(=O)C1=O` (stereo not given), the Potency entry (in test [1]; in test [2]; in [5]; in [9]; with Aromatase (Homo sapiens)) was “inactive” in each case. Besides, in test [3], the result was inactive.

On to `c1cc(N(CC2CO2)CC2CO2)ccc1Cc1ccc(N(CC2CO2)CC2CO2)cc1` (stereo not given), for which the Potency is 13.7 µM (active) in [1], 8.63 µM (active) in test [2] and 30.6 µM (active) with Aromatase (Homo sapiens). In test [3], the molecule was classed as inactive. Further, the Potency result in test [5] was “inactive”.

With `CC(=O)Oc1ccc([N+](=O)[O-])cc1CCl`, the Potency in [1] is 30.6 µM (active); in test [9], 61.1 µM (active). Besides, the Potency result (in test [2]; in test [5]; in test [6]; in test [7]; with Aromatase (Homo sapiens)) was “inactive” in each case. Also, in [3], the molecule was classed as inactive.
